Data: PubChem BioAssay
Several values for one entry are separate records, joined by “and”; a condition that tells them apart may be missing. Identical values can stand only once. Activity calls are given as the source filed them.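 How the source made its calls, unless noted: active means thallium flux through the channel raised or lowered by more than 3 SD from vehicle-only wells, actives on both sides; inactive means the rest.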

Experiments:
[1] = system: Hepatitis C virus NS3 helicase; assay: HCV NS3 helicase inhibitors, primary screen, biochemical, fluorescence polarization, NIH Clinical Collection (AID 743270; call rule not given here); conditions: NS3 helicase binding to Cy5-dT15 DNA, stronger effect = higher value, concentration not given here
[2] = target: Single-stranded DNA-binding protein (Escherichia coli (strain K12)) (UniProt P0AGE0); assay: E. coli SSB displacement from DNA, counter-screen for HCV NS3 helicase inhibitor project, biochemical, fluorescence polarization, NIH Clinical Collection (AID 743271; in the data active means inhibition above about 28%); conditions: stronger effect = higher value, concentration not given here
[3] = fluorescence interference in NS3h assay format, artefact control for HCV NS3 helicase inhibitor project, biochemical, NIH Clinical Collection (AID 743272; call rule not given here;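 further: HCV NS3 helicase with a Cy5 labelled single stranded DNA probe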); conditions: fluorescence interference counterscreen, stronger effect = lower value
[4] = stimulators of nuclear beta-catenin in C2C12, primary screen, imaging, WNT3A-conditioned medium, mouse C2C12, NPC library (AID 1117326; in the data active means nuclear beta-catenin stimulation mostly above about 4.2%, no sharp cut-off; inactive means mostly below about 10%); conditions: stronger effect = higher value
[5] = stimulators of insulin release from INS-1E, primary screen, cell-based, 5 mM glucose, NPC library (AID 1117329;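 active means compound raises insulin release from rat beta cells at 5 mM glucose, no numeric limit stated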); conditions: rat INS-1E insulin secretion, at 10 µM, stronger effect = higher value
[6] = growth inhibition of GSK3B-pretreated HCT116 cells – cell-based, CellTiter-Glo, 0.2 to 20 µM (AID 1117336;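 active means compounds lowering colon cancer cell viability after pretreatment blocking the GSK3B kinase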); conditions: HCT116 viability after GSK3B inhibitor, at 20 µM, stronger effect = higher value
[7] = inhibition of endothelial tube formation, primary screen, imaging, VEGF stimulated, CD31 staining, tube area, NPC library (AID 1117340;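 active means compound that reduces growth-factor-driven endothelial tube area in a mixed cell culture, no cutoff stated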); conditions: VEGF-stimulated ADSC/ECFC co-culture, at 10 µM, stronger effect = higher value
[8] = glucagon-like peptide 1 release enhancers, primary assay, NCI-H716 cell line, NPC library (AID 1117341;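 active means compound raises GLP1 secretion from the human gut endocrine cells, with no numeric limit stated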); conditions: NCI-H716 cells, at 10 µM, stronger effect = higher value
[9] = HCT116 colon cancer cell growth inhibition, primary screen, CellTiter-Glo luminescence, NPC library (AID 1117342;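 active means compounds that lower survival of HCT116 colon cancer cells in the luminescence readout, no numeric limit stated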); conditions: at 20 µM (top of the series)
[10] = CellTiter-Glo luminescent readout of SW480 viability loss, NPC library primary (AID 1117343;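 active means compounds that lower viability of the colon cancer cells in the luminescence readout, with no numeric limit stated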); conditions: CellTiter-Glo luminescence; at 20 µM (top of the series)
[11] = decreased DLD-1 cellular survival, CellTiter-Glo luminescent readout, NPC compound collection, primary HTS (AID 1117346;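 active means compounds that lower survival of DLD-1 colon cancer cells in the luminescence readout, no cutoff given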); conditions: DLD-1 viability, CellTiter-Glo luminescence; at 20 µM (top of the series)
[12] = target: 6-phosphogluconate dehydrogenase, decarboxylating (Homo sapiens) (UniProt P52209); assay: 6PGD enzyme inhibitors, primary screen, biochemical, human, recombinant enzyme, NADPH absorbance (AID 1159550;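 active means at least 20% inhibition of 6-phosphogluconate dehydrogenase activity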); conditions: recombinant 6PGD, NADPH absorbance 341 nm; at 10 µM; stronger effect = higher value
[13] = differential killing of epithelial or mesenchymal cells, primary screen, imaging, PC-3E GFP, TEM4-18 mCherry, co-culture (AID 1345086;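 active means compounds killing one labelled cell type while sparing the other, by normalised counts and ratio limits, not self-fluorescent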;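 on all read-outs here: cells exposed to compound for 72 h before imaging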;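 on red/green cell ratio (normalised): normalised mesenchymal count divided by normalised epithelial count so high means epithelial killing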); conditions: imaging cell counts, at 1 µM; for red/green cell ratio (normalised): actives lie on both sides, counts scaled to control wells, 1 = unselective
[14] = survival rescue of mitochondrial mutant cells in low glucose, primary screen, MELAS cybrids, Rieske KO mouse fibroblasts, CellTiter-Glo (AID 1508586;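 active means mean z-score across replicates of 1.96 or higher in either the MELAS or the Rieske mutant cell line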;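 further: z relative to plate mean and SD of compound and empty wells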)
[15] = target: NAD(+) hydrolase SARM1 (Homo sapiens) (UniProt Q6SZW1); assay: SARM1 TIR NADase inhibitors, cell lysate, NAD-Glo luminescence (AID 1508614;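 active means compound whose remaining NAD level is above about 45 nM, limit read from the data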); conditions: SAM-TIR HEK293T lysate NADase, at 1 µM, stronger effect = higher value
[16] = target: Mitogen-activated protein kinase 7 (Homo sapiens) (UniProt Q13164); assay: ERK5 transactivation activators in reporter cells, primary screen, cell-based, HTS (AID 1508626;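 active means luciferase signal above three times the same-plate solvent-only control wells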;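 further: luciferase driven by Gal4-ERK5 fusion binding five Gal4 sites before minimal TATA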); conditions: HeLa Gal4-ERK5 transactivation, 18 h, at 5 µM, stronger effect = higher value
F380Y = assay: modulators of BK channel variants, profiling panel, selectivity assay, cell-based, U2OS BacMam, thallium flux, beta subunits (AID 1259406); conditions: at 30 µM;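 further: initial slope of Thallos dye fluorescence rise after thallium is added; log ratio against the mean of 0.3% DMSO vehicle wells on the same plate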
F380Y/beta2Delta = assay: as above; conditions: at 30 µM
[17] = target: Calcium-activated potassium channel subunit alpha-1 (Homo sapiens) + Leucine-rich repeat-containing protein 26 (Homo sapiens) (UniProt Q12791+Q2I0M4); assay: as above; conditions: F380Y/Slo1WT/gamma1, at 30 µM
[18] = sensitizers of A549 cells to miR-34 induction, primary screen, imaging, A549 dox-inducible miR-34, nuclei and caspase counts (AID 1347080;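 active means compounds whose cell count with miR-34 switched on is under 0.7 times the count with it off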); conditions: A549 miR-34 inducible, Hoechst nuclei count, 48 h
[19] = measured here: epithelial PC-3E GFP cell survival
[20] = measured here: mesenchymal TEM4-18 mCherry cell survival
[21] = MELAS cybrid survival, CellTiter-Glo 48 h, stronger effect = higher value
[22] = Rieske KO mouse fibroblast survival, CellTiter-Glo 72 h
[23] = stronger effect = lower value, cell number ratio, induced over uninduced
[24] = measured here: relative caspase fold change +Dox/-Dox
[25] = measured here: total cells with miR-34 induction, stronger effect = lower value
[26] = measured here: total cells without miR-34 induction

NAD(+) hydrolase SARM1 (Homo sapiens), sequence (Q6SZW1 whole entry, looked up, the tested form may be a part): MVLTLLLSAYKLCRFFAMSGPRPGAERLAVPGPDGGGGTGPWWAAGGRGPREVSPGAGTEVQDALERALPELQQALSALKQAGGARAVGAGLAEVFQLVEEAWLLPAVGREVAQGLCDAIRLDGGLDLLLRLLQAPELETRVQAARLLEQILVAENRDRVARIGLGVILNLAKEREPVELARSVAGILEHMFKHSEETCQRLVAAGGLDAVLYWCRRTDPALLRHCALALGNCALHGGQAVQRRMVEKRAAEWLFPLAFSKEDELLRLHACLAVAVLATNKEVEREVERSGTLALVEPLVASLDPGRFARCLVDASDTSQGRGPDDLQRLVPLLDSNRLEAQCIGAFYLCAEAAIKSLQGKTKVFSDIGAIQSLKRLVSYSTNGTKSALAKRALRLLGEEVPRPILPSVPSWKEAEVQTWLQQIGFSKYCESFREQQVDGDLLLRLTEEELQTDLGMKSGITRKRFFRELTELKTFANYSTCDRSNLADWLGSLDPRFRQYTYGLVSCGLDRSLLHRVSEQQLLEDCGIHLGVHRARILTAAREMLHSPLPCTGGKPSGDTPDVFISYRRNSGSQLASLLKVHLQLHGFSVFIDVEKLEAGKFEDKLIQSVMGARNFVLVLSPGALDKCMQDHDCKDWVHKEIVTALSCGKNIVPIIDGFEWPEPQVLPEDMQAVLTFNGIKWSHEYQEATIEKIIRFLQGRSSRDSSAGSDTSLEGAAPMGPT
6-phosphogluconate dehydrogenase, decarboxylating (Homo sapiens), sequence (P52209 whole entry, looked up): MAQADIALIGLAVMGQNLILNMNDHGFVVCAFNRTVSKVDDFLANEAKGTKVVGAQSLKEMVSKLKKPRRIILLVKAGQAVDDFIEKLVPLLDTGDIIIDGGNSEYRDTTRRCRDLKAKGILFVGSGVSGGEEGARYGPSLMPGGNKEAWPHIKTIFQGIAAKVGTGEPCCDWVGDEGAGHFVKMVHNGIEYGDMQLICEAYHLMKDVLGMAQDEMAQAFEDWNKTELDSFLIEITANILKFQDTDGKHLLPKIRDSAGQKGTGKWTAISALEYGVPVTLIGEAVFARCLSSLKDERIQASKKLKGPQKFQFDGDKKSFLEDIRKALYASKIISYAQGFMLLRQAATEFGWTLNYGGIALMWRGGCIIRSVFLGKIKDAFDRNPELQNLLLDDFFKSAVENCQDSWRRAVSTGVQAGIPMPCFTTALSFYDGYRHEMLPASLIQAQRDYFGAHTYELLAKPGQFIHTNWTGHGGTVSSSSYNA
Mitogen-activated protein kinase 7 (Homo sapiens), sequence (Q13164 whole entry, looked up, the tested form may be a part): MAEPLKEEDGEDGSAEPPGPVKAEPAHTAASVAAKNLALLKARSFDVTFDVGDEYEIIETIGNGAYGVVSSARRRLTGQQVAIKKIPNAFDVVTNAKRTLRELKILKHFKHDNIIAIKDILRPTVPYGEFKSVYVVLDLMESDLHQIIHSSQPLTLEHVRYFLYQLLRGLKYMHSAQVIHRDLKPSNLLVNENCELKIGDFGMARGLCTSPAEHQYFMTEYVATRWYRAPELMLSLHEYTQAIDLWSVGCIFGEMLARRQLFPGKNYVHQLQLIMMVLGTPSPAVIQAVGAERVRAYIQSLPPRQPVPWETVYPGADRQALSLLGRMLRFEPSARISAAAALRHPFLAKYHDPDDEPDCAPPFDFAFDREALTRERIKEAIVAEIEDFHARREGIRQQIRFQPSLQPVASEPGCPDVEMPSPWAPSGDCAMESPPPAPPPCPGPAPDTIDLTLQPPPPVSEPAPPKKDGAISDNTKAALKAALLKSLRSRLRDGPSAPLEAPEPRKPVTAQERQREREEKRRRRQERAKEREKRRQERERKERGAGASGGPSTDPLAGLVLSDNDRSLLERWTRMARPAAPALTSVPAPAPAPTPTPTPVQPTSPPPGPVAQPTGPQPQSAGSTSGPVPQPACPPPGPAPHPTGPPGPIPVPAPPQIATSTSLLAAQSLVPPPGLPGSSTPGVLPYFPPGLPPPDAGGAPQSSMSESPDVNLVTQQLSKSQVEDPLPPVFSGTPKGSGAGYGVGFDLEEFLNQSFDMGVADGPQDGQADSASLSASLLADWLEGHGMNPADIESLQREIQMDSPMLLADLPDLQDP
Calcium-activated potassium channel subunit alpha-1 (Homo sapiens) + Leucine-rich repeat-containing protein 26 (Homo sapiens), sequence (Q2I0M4 whole entry, looked up, one chain of several): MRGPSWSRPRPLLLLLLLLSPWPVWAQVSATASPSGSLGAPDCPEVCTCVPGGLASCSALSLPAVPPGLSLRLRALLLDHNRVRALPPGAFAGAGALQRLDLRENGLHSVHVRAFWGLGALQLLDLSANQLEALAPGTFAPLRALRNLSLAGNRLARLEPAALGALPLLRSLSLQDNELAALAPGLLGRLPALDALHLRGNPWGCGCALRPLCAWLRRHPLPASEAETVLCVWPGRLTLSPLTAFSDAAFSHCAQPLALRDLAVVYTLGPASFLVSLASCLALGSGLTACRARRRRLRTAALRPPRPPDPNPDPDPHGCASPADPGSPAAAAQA

CC(=O)CCCCn1c(=O)c2c(ncn2C)n(C)c1=O
1.37: normalised cell number [13, 20]
inactive: inhibition [1] -5.15% | inhibition [2] -2.41% | fluorescence ratio [3] 1 | nuclear beta-catenin stimulation ([4]; at 10 µM) 0.1% | insulin secretion stimulation [5] -1.6% | viability decrease [6] 2.8% | tube area decrease [7] -8.3% | GLP1 secretion stimulation [8] 1.9% | inhibition of viability [9] -8.4% | viability decrease (inhibition) [11] 10.8% | inhibition [12] 4.74% | red/green cell ratio (normalised) [13] 1.09 | z-score [14, 21] 0.897 and 0.351 | remaining NAD [15] 10 nM | luciferase signal [16] 88 AU | log fold change Tl+ flux (F380Y) 0.00269 | log fold change Tl+ flux (F380Y/beta2Delta) -0.0305 | log fold change Tl+ flux [17] -0.00624
-0.8%: nuclear beta-catenin stimulation ([4]; stimulation, at 2 µM)
0.0131 and -0.0411: z-score [14, 22]
1.25: normalised cell number [13, 19]
active: viability decrease (inhibition) [10] 52.4%

CCN(CC)CCOC(=O)c1ccc(N)cc1
active: viability decrease (inhibition) [10] 56.5%
inactive: inhibition [1] -3.18% | inhibition [2] 0.29% | fluorescence ratio [3] 0.92 | nuclear beta-catenin stimulation ([4]; at 10 µM) 0.6% | insulin secretion stimulation [5] 0.1% | viability decrease [6] 2.8% | tube area decrease [7] 7% | GLP1 secretion stimulation [8] -0.7% | inhibition of viability [9] 4.2% | viability decrease (inhibition) [11] 1.05% | inhibition [12] 2.32% | red/green cell ratio (normalised) [13] 1.08 | z-score [14, 21] -0.214 and -0.849 | remaining NAD [15] 10 nM | luciferase signal [16] 92 AU | log fold change Tl+ flux (F380Y) -0.0653 | log fold change Tl+ flux (F380Y/beta2Delta) 0.0223 | log fold change Tl+ flux [17] 0.0123
-0.3%: nuclear beta-catenin stimulation ([4]; stimulation, at 2 µM)
-0.241 and -0.347: z-score [14, 22]
1.03: normalised cell number [13, 20]
0.95: normalised cell number [13, 19]

Nc1ccc(S(=O)(=O)c2ccc(N)cc2)cc1
1.49: normalised cell number [13, 20]
10800 and 9580 and 11700: cell count [18, 26]
9830 and 8600 and 10200: cell count [18, 25]
active: viability decrease (inhibition) [10] 59.5%
2.46 and 1.04 and 1.7: fold change [18, 24]
inactive: inhibition [1] -3.18% | inhibition [2] 0.29% | fluorescence ratio [3] 0.95 | nuclear beta-catenin stimulation ([4]; at 10 µM) -0.7% | insulin secretion stimulation [5] -2.3% | viability decrease [6] -8.05% | tube area decrease [7] 8.8% | GLP1 secretion stimulation [8] -1.2% | inhibition of viability [9] 1.3% | viability decrease (inhibition) [11] 7.95% | inhibition [12] 14.4% | red/green cell ratio (normalised) [13] 1.31 | fold change [18, 23] 0.912 and 0.897 and 0.875 | z-score [14, 21] 0.848 | remaining NAD [15] 10 nM | luciferase signal [16] 32 AU | log fold change Tl+ flux (F380Y) 0.0363 | log fold change Tl+ flux (F380Y/beta2Delta) 0.0421 | log fold change Tl+ flux [17] -0.0163
0.158: z-score [14, 22]
1.14: normalised cell number [13, 19]
-0.4%: nuclear beta-catenin stimulation ([4]; stimulation, at 2 µM)

CCOc1ccc2ccccc2c1C(=O)N[C@@H]1C(=O)N2[C@@H]1SC(C)(C)[C@@H]2C(=O)O
9360 and 10500: cell count [18, 26]
9950 and 9060: cell count [18, 25]
0.823 and 1.09: fold change [18, 24]
0.1%: nuclear beta-catenin stimulation ([4]; stimulation, at 2 µM)
inactive: inhibition [1] -10.4% | inhibition [2] -6.58% | fluorescence ratio [3] 0.98 | nuclear beta-catenin stimulation ([4]; at 10 µM) -0.5% | insulin secretion stimulation [5] 0.3% | viability decrease [6] -12.1% | tube area decrease [7] -14.5% | GLP1 secretion stimulation [8] -2.2% | inhibition of viability [9] -10.6% | viability decrease (inhibition) [10] 39.8% | viability decrease (inhibition) [11] -29.8% | inhibition [12] -5.14% | fold change [18, 23] 1.06 and 0.86 | z-score [14, 21] 0.661 | remaining NAD [15] 10 nM | luciferase signal [16] 76 AU | log fold change Tl+ flux (F380Y) -0.0205 | log fold change Tl+ flux (F380Y/beta2Delta) -0.0424 | log fold change Tl+ flux [17] 0.0363
-0.47: z-score [14, 22]

CC(C)(C)NC[C@H](O)COc1nsnc1N1CCOCC1
0.265 and 0.0861: z-score [14, 22]
inactive: inhibition [1] 0.45% | inhibition [2] 2.57% | fluorescence ratio [3] 0.98 | nuclear beta-catenin stimulation ([4]; at 10 µM) 2.1% | insulin secretion stimulation [5] 3.2% | viability decrease [6] 6.4% | tube area decrease [7] -8.3% | GLP1 secretion stimulation [8] 1.7% | inhibition of viability [9] -6.3% | viability decrease (inhibition) [10] -4.9% | viability decrease (inhibition) [11] -2.7% | inhibition [12] -2.5% | z-score [14, 21] 0.744 and 0.988 | remaining NAD [15] 10 nM | luciferase signal [16] 32 AU | log fold change Tl+ flux (F380Y) 0.0205 | log fold change Tl+ flux (F380Y/beta2Delta) 0.019 | log fold change Tl+ flux [17] 0.00124
0.4%: nuclear beta-catenin stimulation ([4]; stimulation, at 2 µM)

C[C@]12CCC(=O)C=C1CC[C@@H]1[C@@H]2[C@@H](O)C[C@@]2(C)[C@H]1CC[C@]2(O)C(=O)CO
0.1%: nuclear beta-catenin stimulation ([4]; stimulation, at 2 µM)
inactive: inhibition [1] 0.45% | inhibition [2] 5.62% | fluorescence ratio [3] 0.93 | nuclear beta-catenin stimulation ([4]; at 10 µM) -0.3% | insulin secretion stimulation [5] 1.1% | viability decrease [6] -18.7% | tube area decrease [7] 9.1% | GLP1 secretion stimulation [8] 1.8% | inhibition of viability [9] -13.9% | viability decrease (inhibition) [10] 14.7% | viability decrease (inhibition) [11] -6.7% | inhibition [12] -14.6% | z-score [14, 21] -0.02 and 0.332 | remaining NAD [15] 10 nM | luciferase signal [16] 124 AU | log fold change Tl+ flux (F380Y) 0.0399 | log fold change Tl+ flux (F380Y/beta2Delta) 0.0274 | log fold change Tl+ flux [17] -0.00874
-0.00651 and 1.17: z-score [14, 22]

C[C@]12C=CC(=O)C=C1CC[C@@H]1[C@@H]2C(=O)C[C@@]2(C)[C@H]1CC[C@]2(O)C(=O)CO
0.8%: nuclear beta-catenin stimulation ([4]; stimulation, at 2 µM)
10300 and 7950 and 9680: cell count [18, 25]
-0.259 and 0.148: z-score [14, 22]
inactive: inhibition [1] -0.45% | inhibition [2] -1.24% | fluorescence ratio [3] 0.95 | nuclear beta-catenin stimulation ([4]; at 10 µM) 0.6% | insulin secretion stimulation [5] -2.5% | viability decrease [6] -21.3% | tube area decrease [7] -13.7% | GLP1 secretion stimulation [8] 0.9% | inhibition of viability [9] -8.2% | viability decrease (inhibition) [10] -6.4% | viability decrease (inhibition) [11] -11.6% | inhibition [12] -6.11% | fold change [18, 23] 0.98 and 0.843 and 0.886 | z-score [14, 21] 0.134 and 0.541 | remaining NAD [15] 10 nM | luciferase signal [16] 28 AU | log fold change Tl+ flux (F380Y) 0.00715 | log fold change Tl+ flux (F380Y/beta2Delta) 0.0137 | log fold change Tl+ flux [17] -0.00874
1.65 and 0.777 and 1.15: fold change [18, 24]
10500 and 9420 and 10900: cell count [18, 26]
